From PubChem BioAssay AID1006 (Sanford-Burnham Center for Chemical Genomics, 2008) come the findings set out here.

Out of some 200,000 compounds screened, about 3,000 (1.5%) were called active. What follows is part of a selection rich in actives, with near analogues and random picks from the rest. Values without a mark were called inactive.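 How the source made its calls: active means inhibition above about 50% when tested at 10 µM (limit read from the data); inactive means the rest.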

The target of this assay is Luciferin 4-monooxygenase (Photinus pyralis) (UniProt P08659). Kind of assay: inhibition of purified FLuc reporter enzyme – biochemical, luminescence, ATPLite, artefact control for luciferase-based inhibitor screens, primary screen (AID 1006). The note with it: ATPLite firefly luciferase biochemical luminescence, 10 min; at 10 µM; hits give high values.
Chain of Luciferin 4-monooxygenase (Photinus pyralis) (P08659 whole entry, looked up): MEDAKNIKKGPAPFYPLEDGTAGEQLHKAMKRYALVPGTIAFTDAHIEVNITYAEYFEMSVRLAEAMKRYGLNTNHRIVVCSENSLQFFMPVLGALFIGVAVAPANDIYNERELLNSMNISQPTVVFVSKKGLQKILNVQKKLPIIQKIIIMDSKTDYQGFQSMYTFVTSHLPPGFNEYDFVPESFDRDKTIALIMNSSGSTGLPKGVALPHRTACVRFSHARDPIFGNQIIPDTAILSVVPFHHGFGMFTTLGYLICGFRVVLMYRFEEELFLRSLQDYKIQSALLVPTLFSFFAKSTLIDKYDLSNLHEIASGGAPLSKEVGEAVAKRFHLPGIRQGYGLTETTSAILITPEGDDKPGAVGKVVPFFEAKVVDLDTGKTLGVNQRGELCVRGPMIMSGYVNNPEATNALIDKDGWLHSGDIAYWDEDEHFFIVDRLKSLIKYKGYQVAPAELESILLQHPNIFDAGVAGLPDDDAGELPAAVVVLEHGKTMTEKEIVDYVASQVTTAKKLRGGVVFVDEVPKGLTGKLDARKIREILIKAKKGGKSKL
As to `O=C(O)Cc1sc(-c2ccccc2)nc1-c1cccs1`, the inhibition was 6.8%.

Take `CCOc1ccc(-c2nnc(-c3ccco3)o2)cc1`: the inhibition is 79.2% (active).

Consider `COc1ccc(C=Nc2cccc3ncccc23)cc1`, for which the inhibition is -0.8%.

Turning to `COc1ccccc1CNC(=O)c1ccc(SC)cc1OC`, the inhibition is -4.7%.

`O=C(c1cccc(F)c1)N1CCN(c2ccc([N+](=O)[O-])c3cccnc23)CC1`: the inhibition was -7.7%.

As for `Cc1cc(/C=C2\SC(=Nc3ccc(N4CCOCC4)cc3)N(C)C2=O)c(C)n1-c1cccnc1`, the inhibition was -0.4%.

Turning to `C=C(C)c1cccc(C(C)(C)NC(=O)NC2CCCC2)c1`, the inhibition is -3.3%.

As for `Cc1ccc(-n2c(C)cc(C(=O)CN3C(=O)C(=O)N(C4CCCC4)C3=O)c2C)cc1`, the inhibition was -7.1%.

With `COc1ccccc1-c1noc(CSc2nc(C)cc(=O)[nH]2)n1`, the inhibition was -0.3%.

For `CC1=C[C@H]2Cc3cc(C)cc(C)c3S(=O)(=O)[C@@H]2C=C1`, the inhibition was -5.9%.

Regarding `COc1cc(OC)cc(-c2nc(=S)n3ccsc3n2)c1`, the inhibition is -2.1%.

On to `Cc1cccc(-c2noc(-c3ccc(F)cc3)n2)c1`, for which the inhibition was 59.9% (active).

Consider `OCCNc1nc2ccccc2[nH]1`, for which the inhibition was -5.9%.

With `COCCn1c(Cc2cccn2C)nnc1SCC(=O)Nc1nccs1`, the inhibition is -5.3%.

In the case of `CC(=O)Nc1ccc(-c2cn3cccnc3n2)cc1`, the inhibition is 6.6%.

Turning to `Nc1c(NCCc2ccccc2)c2ccccc2oc1=O`, the inhibition is -4%.

Regarding `O=C(Cn1c(N2CCN(C/C=C/c3ccccc3)CC2)nc2ccccc21)c1ccccc1`, the inhibition is -2.2%.

For `Cc1cccc(N2C(=O)c3cccnc3C2=O)c1`, the inhibition was 68.5% (active).

In the case of `CN1CCCC(OC(=O)COc2ccc(Br)cc2)C1` (centres undefined), the inhibition was -7.7%.

On to `N/C(=N\OC(=O)/C=C/c1ccccc1)c1ccc(Br)cc1`, for which the inhibition is -0.5%.

With `CCC1C=C(c2ccccc2)C=CN=C1N(CC)CC` (centres undefined), the inhibition is -5%.

With `COc1cccc(C(=O)NNC(=O)c2ccccc2Br)c1`, the inhibition is 2.9%.

For the compound `Cc1ccc(C(=O)N/C(=C/c2cccs2)C(=O)NCC2CCCO2)cc1` (centres undefined), the inhibition is 0.4%.

On to `CCc1ccc2oc(-c3ccc(N)cc3)nc2c1`, for which the inhibition was 80.7% (active).

Regarding `O=C(/C=C\c1cn(-c2ccccc2)nc1-c1cccs1)N1CCOCC1`, the inhibition is 35.3%.

As to `COc1cccc(-c2cc(C(=O)N/N=C/c3ccc(OC)c(COC(C)=O)c3)c3ccccc3n2)c1`, the inhibition was -1.7%.

With `Cc1cc(/C=N/NC(=O)c2cccnc2)c(C)n1CC(C)C`, the inhibition is 63.5% (active).

For the compound `CCC(C)N(C)C1CCN(C(=S)Nc2ccc(OC)cc2)CC1` (centres undefined), the inhibition is -0.3%.

Take `CC(C)c1cc(C(N)=O)c(NC(=O)c2cccc(COc3ccc(Br)cc3)c2)s1`: the inhibition is -2.6%.

Turning to `CC1CC(C)CN(S(=O)(=O)c2ccc(C(=O)NN3CCOCC3)cc2)C1` (centres undefined), the inhibition is 0.2%.

Regarding `O=c1c2c(nc3n1CCCCC3)sc1c(O)cccc12`, the inhibition was 60.4% (active).

Turning to `Cc1ccccc1C1=N/C(=C/c2cccnc2)C(=O)O1`, the inhibition is 34.5%.

`c1ccc(CN2CCC(N=C3NN=C(c4ccc5c(c4)OCCO5)CS3)CC2)cc1`: the inhibition is -2.4%.

On to `COc1ccc(-c2nc(-c3ccccc3)no2)c(OC)c1`, for which the inhibition is 85.4% (active).

For the compound `O=[N+]([O-])c1ccc2oc(-c3cccc(O)c3)nc2c1`, the inhibition was 53.2% (active).

`Cc1cccc2cc3c(N)c(C(=O)N4CCCc5ccccc54)sc3nc12`: the inhibition is -1.8%.

Regarding `COc1ccc(/C=N/Nc2nc3ccccc3c(=O)[nH]2)cc1`, the inhibition was 59.4% (active).

`CCn1c(/C=C/c2ccc([N+](=O)[O-])o2)nc2ccccc2c1=O`: the inhibition is -6.1%.

`Cc1ccc(C(=O)Oc2coc(CSc3nnc(NC(=O)c4cccs4)s3)cc2=O)cc1C`: the inhibition was -0.1%.

On to `O=C(Oc1cccnc1)c1cc2ccccc2oc1=O`, for which the inhibition was -6.1%.

In the case of `C/C(=N\OC(=O)c1ccccc1)c1c(C)nc2cc(C)ccn12`, the inhibition was -3.4%.

In the case of `O=C(Nc1nnc(C2CC2)s1)c1ccccn1`, the inhibition is 63.4% (active).

As to `O=C(Nc1cccc(S(=O)(=O)Nc2ccc(Cl)cc2)c1)c1ccc2c(c1)OCCO2`, the inhibition was -5.3%.

Turning to `CCOc1ccc(C(CC(=O)O)NC(=O)C23CC4CC(CC(C4)C2)C3)cc1OC` (centres undefined), the inhibition is -3.9%.

For `Cn1c(=NC(=O)C2CC2)sc2cc(F)cc(F)c21`, the inhibition is 0.6%.

As for `Cn1c(=O)n(Cc2ccco2)c(=N)c2c3c(sc21)CCCC3`, the inhibition is -0.5%.

As for `Cc1ccc(/C=C/C(=O)Nc2cc(S(=O)(=O)N3CCCCCC3)ccc2OCC(F)(F)F)o1`, the inhibition was -5.3%.

Turning to `CN(C)/C=C(/C(=O)c1ccccc1Cl)S(C)(=O)=O`, the inhibition is -6%.

As to `COc1ccc(N2C(=O)/C(=C\c3ccco3)N=C2SCC(N)=O)cc1Cl`, the inhibition was -5.8%.

Turning to `CC1CN/C(=C\C(=O)c2ccc(Br)cc2)C(=O)N1` (centres undefined), the inhibition was 52.4% (active).

Turning to `Cc1cc(/C=C(/C#N)C(=O)Nc2ccc(Cl)cc2)c(C)n1-c1cccnc1`, the inhibition is -3.9%.

In the case of `CCOC(=O)CN1CCC(c2ccccc2)CC1`, the inhibition was -0.7%.

As to `CCOC(=O)c1sc(NC(=O)CSc2n[nH]c(CC)n2)nc1C`, the inhibition was -4.3%.

Turning to `O=C(C1=C[C@H](C2CC2)C[C@H](OCc2ccc(CO)cc2)O1)N1CCN(Cc2ccccc2)CC1`, the inhibition is -13.1%.

Consider `Cc1cc(C(=O)N/N=C/c2ccccc2[N+](=O)[O-])c(C)o1`, for which the inhibition was 32.2%.

On to `COc1ccccc1C(=O)Nn1c(-c2cccs2)nc2ccccc2c1=O`, for which the inhibition is -0.5%.

As for `CCc1cccc(C)c1NC(=S)N(CCCN1CCN(C)CC1)Cc1cccs1`, the inhibition was -0.5%.

With `CCc1nnc(NC(=O)[C@@H](NC(=O)c2cccc(C)c2)C(C)C)s1`, the inhibition was -3.8%.

Take `Cc1ccc(-c2nc(-c3cccnc3)sc2CC(=O)Nc2ccc(C)c(Cl)c2)cc1`: the inhibition is -1.9%.

For the compound `Cc1cccc(N=C2NN=C(c3c[nH]c4ccccc34)CS2)c1`, the inhibition is -4.7%.

With `C/C(=C\C(=O)c1ccc(Br)cc1)N1CCCCC1`, the inhibition is 3.9%.

As to `O=C(Cc1cccs1)Nc1nnc(C2CC2)s1`, the inhibition was -1.8%.

Consider `Cc1ccc(-n2[nH]c(C)c(/C=N/NC(=O)c3cccc([N+](=O)[O-])c3)c2=O)cc1C`, for which the inhibition is 94.9% (active).

On to `COc1ccc(-n2nnnc2SCC(=O)Nc2ccccc2)cc1`, for which the inhibition is -8%.

For the compound `Cc1ccc(Cn2ccc(NC(=O)c3cc(C(C)C)on3)n2)cc1`, the inhibition was 0%.

Regarding `CSc1ccc(/C=N/N2CCN(Cc3ccccc3Cl)CC2)cc1`, the inhibition is -7.8%.

With `O=C(NNc1cc(Cl)ccc1Cl)c1cccnc1Cl`, the inhibition is -7.9%.

For `Cc1cccc(OCC(=O)Nc2ccccc2F)c1`, the inhibition is 6.3%.

Regarding `O=[N+]([O-])c1cc(Br)c(O)c(/C=N/Nc2nc3ccccc3s2)c1`, the inhibition is 1.1%.

On to `Cc1nc2ccc(NC(=S)N3CCC(C)CC3)cc2nc1C`, for which the inhibition is -2.6%.

For `Cc1ccc(N(C(=O)c2sc(C)nc2C)C(C(=O)NC(C)(C)C)c2ccncc2)cc1` (centres undefined), the inhibition is -4.2%.

As to `Cc1ccc(N/C=C/C(=O)c2ccccc2)cc1C`, the inhibition was 91.4% (active).

As to `COc1ccc(C2=NN(c3ccccc3)C(c3cccs3)C2)cc1` (centres undefined), the inhibition was 5.5%.

As to `Cc1ccc(NC(=S)N(Cc2ccco2)C(C)c2cccs2)cc1` (centres undefined), the inhibition was 3.7%.

In the case of `CCCCc1cc(=O)oc2cc(C)cc(OCc3nn[nH]n3)c12`, the inhibition was -6.7%.

As for `c1ccc(-c2noc(-c3cccs3)n2)nc1`, the inhibition is 71.2% (active).

As to `Cn1c(=NC(=O)c2ccco2)sc2cccc(F)c21`, the inhibition is 59.7% (active).

Take `COc1ccc(C2=NN(c3nc4ccccc4s3)C(=O)C2)cc1`: the inhibition is 59.7% (active).

For the compound `COc1ccccc1OCc1nc2ccccc2s1`, the inhibition was 57.9% (active).

For `Cc1ccc(SCCC(=O)NC(C(C)C)C(C)C)cc1`, the inhibition was -8.1%.

As for `Cc1ccc(C(=O)Nc2ccc(C)c(S(=O)(=O)N(C)C)c2)s1`, the inhibition is 71.1% (active).

Take `CSCc1ccc(C(=O)Nc2cc(C)cc(C)c2)cc1`: the inhibition is 77.9% (active).

As to `CCCCN(CC)CCCNC(=O)c1ccc(CSc2nc3ccncc3[nH]2)cc1`, the inhibition was 37.9%.

Regarding `CCCOC(=O)Nc1ccccc1C(N)=O`, the inhibition was -2.5%.

Consider `Brc1ccc2nc(N3CCCC3)sc2c1`, for which the inhibition is 35.9%.

As to `CCC(C)(C)C1CCC(=NNC(=O)c2ccc(Br)o2)CC1` (centres undefined), the inhibition is -7.3%.

Consider `CCN(CC)S(=O)(=O)c1cccc(C(=O)Nc2ccccc2)c1`, for which the inhibition is -4.6%.

As for `Cc1ccc2nc(COc3ccc(N(C)S(=O)(=O)c4ccccc4)cc3)cc(=O)n2c1`, the inhibition was -4.2%.

As for `COc1ccc(C(=O)Nc2ccc(S(=O)(=O)NC(C)C)cc2)cc1`, the inhibition is -3.1%.

Turning to `N=c1oc2ccccc2cc1C(=O)N/N=C/c1ccccc1`, the inhibition was 56.7% (active).

Turning to `COc1cc(C(=O)Nc2nccs2)cc(OC)c1OC`, the inhibition was -0.7%.

Consider `COc1ccc(/C=C/C(=O)Nc2cccnc2)cc1OC`, for which the inhibition is 13%.

Take `CCn1cc(C(=O)Nc2cc(C)ccc2C)c(=O)c2ccc(C)nc21`: the inhibition is -5.1%.

In the case of `COc1ccc(F)c(-c2nc(CN3CCC(c4ccccc4)CC3)c(C)o2)c1`, the inhibition is 0.5%.

Consider `O=C(OC1CCOC1=O)c1cccc(S(=O)(=O)Nc2ccc(F)cc2)c1` (centres undefined), for which the inhibition was -4.8%.

With `O=C(N/N=C/c1c(Cl)[nH]c2ccccc12)c1sc2ccccc2c1Cl`, the inhibition was 5%.

For `CCO[C@H]1OC(C(=O)O)=C[C@@H](C2CCCCC2)[C@@H]1CCCO`, the inhibition is -12%.

As to `O=C(Nc1ccc(-c2ccc3nncn3n2)cc1)C1CCCCC1`, the inhibition was 26.9%.

Turning to `O=C(Nc1ccnc(-c2ccncc2)n1)c1cccs1`, the inhibition is -0.6%.
